Test in all cases: DAPPL (digital affinity profiling via proximity ligation, sequencing); 10 mM Tris-HCl pH 7.5, 50 mM NaCl, 1 mM DTT, 4% glycerol, room temperature, 30 min; GST-TFs on glutathione beads, 16-mer random dsDNA library, 0.1% formaldehyde crosslink after washing; high values mean tight binding
Experiment [1] concerns the target T1, GABPA (Homo sapiens, UniProt Q06546 1-454).
T1 sequence: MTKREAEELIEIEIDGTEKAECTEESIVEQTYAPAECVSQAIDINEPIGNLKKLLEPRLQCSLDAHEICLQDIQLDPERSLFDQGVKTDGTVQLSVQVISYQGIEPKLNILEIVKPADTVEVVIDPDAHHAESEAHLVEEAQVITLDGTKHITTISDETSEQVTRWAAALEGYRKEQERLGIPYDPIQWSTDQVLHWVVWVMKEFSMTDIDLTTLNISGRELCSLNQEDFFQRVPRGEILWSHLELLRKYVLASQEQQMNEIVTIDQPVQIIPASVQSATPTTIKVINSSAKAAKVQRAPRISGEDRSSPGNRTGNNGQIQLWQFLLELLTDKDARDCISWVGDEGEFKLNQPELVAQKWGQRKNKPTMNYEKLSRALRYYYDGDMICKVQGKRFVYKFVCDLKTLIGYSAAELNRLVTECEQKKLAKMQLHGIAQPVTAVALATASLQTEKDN
As to conditions: protein: recombinant; tags: N-terminal GST; dsDNA, one strand shown. A digest of the protocol:
(§1)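 Human transcription factors carrying a GST fusion were produced in yeast, bound to glutathione beads, tagged with DNA barcodes and pooled together with a tag-only sample. Each pool was held with 200 nmole of a random double-stranded 16-mer DNA library in Tris/NaCl/DTT/glycerol buffer for 30 min at room temperature, then washed, crosslinked in 0.1% formaldehyde, proximity-ligated with BsaI/T4 ligase (1 h, 37 °C), PCR-amplified and sequenced on an Illumina NextSeq500. Binding signal is the read frequency of each hexamer for a given factor divided by its frequency in the tag-only sample.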

Experiment [2] concerns the target ELF1 (Homo sapiens, UniProt P32519 1-619). As to conditions: protein: recombinant; tags: N-terminal GST; dsDNA, one strand shown. A digest of the protocol: as §1
Experiment [3] has as its target T2, ELK3 (Homo sapiens, UniProt P41970 1-407).
T2 sequence: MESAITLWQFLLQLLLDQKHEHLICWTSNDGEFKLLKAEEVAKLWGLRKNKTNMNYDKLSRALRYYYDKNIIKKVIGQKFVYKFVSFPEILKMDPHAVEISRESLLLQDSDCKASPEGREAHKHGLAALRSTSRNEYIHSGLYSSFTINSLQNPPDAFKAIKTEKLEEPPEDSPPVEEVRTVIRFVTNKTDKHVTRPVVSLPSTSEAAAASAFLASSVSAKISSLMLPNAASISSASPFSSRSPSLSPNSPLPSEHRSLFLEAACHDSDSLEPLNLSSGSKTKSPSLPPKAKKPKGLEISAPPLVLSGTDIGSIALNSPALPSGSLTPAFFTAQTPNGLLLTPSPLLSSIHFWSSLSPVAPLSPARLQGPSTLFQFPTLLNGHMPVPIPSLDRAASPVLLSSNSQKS
As to conditions: protein: recombinant; tags: N-terminal GST; dsDNA, one strand shown. The method in brief:
as §1

Experiment [4] concerns the target T3, FEV (Homo sapiens, UniProt Q99581 1-238).
T3 sequence: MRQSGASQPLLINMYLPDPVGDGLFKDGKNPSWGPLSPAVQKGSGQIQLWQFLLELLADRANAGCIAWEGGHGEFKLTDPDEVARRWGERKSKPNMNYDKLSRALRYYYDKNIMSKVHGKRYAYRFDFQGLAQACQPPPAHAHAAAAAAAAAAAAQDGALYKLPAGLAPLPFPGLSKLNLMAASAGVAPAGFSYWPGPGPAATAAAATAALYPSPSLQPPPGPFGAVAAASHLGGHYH
As to conditions: protein: recombinant; tags: N-terminal GST; dsDNA, one strand shown. The method in brief: as §1

Experiment [5] has as its target HSF1 (Homo sapiens, UniProt Q00613 1-529). The conditions noted are these: protein: recombinant; tags: N-terminal GST; chain copies: 3; dsDNA, one strand shown. The method in brief: as §1
In experiment [6] the target is T4, SPIC (Homo sapiens, UniProt Q8N5J4 1-248).
T4 sequence: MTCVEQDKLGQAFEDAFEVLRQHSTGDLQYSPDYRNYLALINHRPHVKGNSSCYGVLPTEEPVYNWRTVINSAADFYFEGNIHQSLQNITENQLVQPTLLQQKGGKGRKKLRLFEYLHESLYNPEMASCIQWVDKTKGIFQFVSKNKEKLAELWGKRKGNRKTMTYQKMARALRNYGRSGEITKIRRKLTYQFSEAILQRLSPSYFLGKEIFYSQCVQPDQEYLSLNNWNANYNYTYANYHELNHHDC
The conditions noted are these: protein: recombinant; tags: N-terminal GST; dsDNA, one strand shown. The method in brief:
as §1

The target in experiment [7] is CRX (Homo sapiens, UniProt O43186 1-299). As to conditions: protein: recombinant; tags: N-terminal GST; dsDNA, one strand shown. The method in brief:
as §1

Experiment [8] concerns the target ETV1 (Homo sapiens, UniProt P50549 1-477). The conditions noted are these: protein: recombinant; tags: N-terminal GST; dsDNA, one strand shown. The method in brief: as §1
In experiment [9] the target is T5, ERF (Homo sapiens, UniProt P50548 1-548).
T5 sequence: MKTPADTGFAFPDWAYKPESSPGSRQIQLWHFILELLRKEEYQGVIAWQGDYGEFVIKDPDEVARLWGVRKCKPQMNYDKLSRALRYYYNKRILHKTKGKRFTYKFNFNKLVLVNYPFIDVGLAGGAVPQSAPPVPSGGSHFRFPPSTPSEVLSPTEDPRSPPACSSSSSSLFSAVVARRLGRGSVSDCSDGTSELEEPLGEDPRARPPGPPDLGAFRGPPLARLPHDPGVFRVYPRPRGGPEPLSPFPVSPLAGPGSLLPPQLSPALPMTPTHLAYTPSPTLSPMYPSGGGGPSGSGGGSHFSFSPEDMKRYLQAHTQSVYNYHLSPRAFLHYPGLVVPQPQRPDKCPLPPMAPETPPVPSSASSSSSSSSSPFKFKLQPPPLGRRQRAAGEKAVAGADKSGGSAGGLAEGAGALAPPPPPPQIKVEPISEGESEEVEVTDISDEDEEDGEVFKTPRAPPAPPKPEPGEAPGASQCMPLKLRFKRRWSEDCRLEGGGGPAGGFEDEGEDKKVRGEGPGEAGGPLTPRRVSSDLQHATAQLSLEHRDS
As to conditions: protein: recombinant; tags: N-terminal GST; dsDNA, one strand shown. A digest of the protocol: as §1

In experiment [10] the target is ETV6 (Homo sapiens, UniProt P41212 1-452). The conditions noted are these: protein: recombinant; tags: N-terminal GST; dsDNA, one strand shown. A digest of the protocol:
as §1

Experiment [11] has as its target T6, ERG (Homo sapiens, UniProt P11308 1-479).
T6 sequence: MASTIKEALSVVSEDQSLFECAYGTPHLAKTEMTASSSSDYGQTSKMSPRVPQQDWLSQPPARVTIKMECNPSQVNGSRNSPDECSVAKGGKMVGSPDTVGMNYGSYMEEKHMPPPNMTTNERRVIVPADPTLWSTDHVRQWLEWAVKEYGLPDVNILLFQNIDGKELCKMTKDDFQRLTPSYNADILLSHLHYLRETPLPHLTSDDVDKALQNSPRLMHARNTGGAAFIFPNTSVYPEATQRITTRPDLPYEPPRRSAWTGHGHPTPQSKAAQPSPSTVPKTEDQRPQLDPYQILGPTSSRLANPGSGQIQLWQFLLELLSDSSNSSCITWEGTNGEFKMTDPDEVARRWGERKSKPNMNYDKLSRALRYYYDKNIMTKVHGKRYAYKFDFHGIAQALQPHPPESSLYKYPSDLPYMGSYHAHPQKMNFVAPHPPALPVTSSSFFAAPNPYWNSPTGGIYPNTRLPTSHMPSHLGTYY
As to conditions: protein: recombinant; tags: N-terminal GST; dsDNA, one strand shown. The method in brief: as §1

Experiment [12] concerns the target T7, ELF3 (Homo sapiens, UniProt P78545 1-371).
T7 sequence: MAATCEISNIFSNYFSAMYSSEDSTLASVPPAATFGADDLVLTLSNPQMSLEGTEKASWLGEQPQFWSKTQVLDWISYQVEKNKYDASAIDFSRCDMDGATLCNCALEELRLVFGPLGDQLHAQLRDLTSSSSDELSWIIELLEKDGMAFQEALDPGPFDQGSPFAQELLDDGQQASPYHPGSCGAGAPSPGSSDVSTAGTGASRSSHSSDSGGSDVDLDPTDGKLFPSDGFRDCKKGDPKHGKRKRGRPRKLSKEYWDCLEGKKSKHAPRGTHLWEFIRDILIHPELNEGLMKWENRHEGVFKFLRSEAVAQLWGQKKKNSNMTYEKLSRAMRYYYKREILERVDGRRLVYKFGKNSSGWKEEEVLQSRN
As to conditions: protein: recombinant; tags: N-terminal GST; dsDNA, one strand shown. A digest of the protocol:
as §1

The target of experiment [13] is T8, ELK4 (Homo sapiens, UniProt P28324-2 1-405).
T8 sequence: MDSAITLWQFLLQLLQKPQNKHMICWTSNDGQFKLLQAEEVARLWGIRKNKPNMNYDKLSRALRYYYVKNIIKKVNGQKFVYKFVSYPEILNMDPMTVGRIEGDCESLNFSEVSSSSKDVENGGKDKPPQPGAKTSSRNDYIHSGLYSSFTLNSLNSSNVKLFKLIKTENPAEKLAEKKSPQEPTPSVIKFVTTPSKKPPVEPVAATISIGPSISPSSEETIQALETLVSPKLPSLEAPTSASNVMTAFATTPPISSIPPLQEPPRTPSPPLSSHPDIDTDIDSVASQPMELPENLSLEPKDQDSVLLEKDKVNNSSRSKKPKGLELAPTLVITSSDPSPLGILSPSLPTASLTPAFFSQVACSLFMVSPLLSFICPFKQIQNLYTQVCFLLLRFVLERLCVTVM
The conditions noted are these: protein: recombinant; tags: N-terminal GST; dsDNA, one strand shown. The method in brief: as §1

Chain of HSF1 (Q00613 whole entry): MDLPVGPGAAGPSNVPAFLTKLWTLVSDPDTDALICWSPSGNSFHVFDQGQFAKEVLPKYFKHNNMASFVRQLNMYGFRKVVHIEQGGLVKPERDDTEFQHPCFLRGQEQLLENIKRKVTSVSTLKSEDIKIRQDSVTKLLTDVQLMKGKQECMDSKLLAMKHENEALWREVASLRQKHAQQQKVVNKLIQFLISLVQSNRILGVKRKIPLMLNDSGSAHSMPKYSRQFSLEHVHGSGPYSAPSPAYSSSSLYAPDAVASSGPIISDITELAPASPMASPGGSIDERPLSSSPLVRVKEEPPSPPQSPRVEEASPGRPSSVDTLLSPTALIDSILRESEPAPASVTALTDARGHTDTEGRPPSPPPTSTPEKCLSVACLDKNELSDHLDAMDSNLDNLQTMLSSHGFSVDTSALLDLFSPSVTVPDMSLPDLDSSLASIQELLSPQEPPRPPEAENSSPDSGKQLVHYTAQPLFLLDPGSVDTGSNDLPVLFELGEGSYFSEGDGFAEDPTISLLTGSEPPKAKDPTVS
Chain of CRX (O43186 whole entry): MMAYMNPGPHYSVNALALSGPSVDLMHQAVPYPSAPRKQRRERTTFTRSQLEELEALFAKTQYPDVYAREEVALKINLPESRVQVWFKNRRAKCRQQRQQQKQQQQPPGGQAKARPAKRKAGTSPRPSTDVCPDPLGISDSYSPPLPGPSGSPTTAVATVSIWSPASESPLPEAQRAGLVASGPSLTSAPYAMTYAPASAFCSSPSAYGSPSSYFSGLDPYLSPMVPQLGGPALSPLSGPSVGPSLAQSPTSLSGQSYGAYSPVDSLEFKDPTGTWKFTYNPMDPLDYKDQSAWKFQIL
Chain of ETV6 (P41212 whole entry): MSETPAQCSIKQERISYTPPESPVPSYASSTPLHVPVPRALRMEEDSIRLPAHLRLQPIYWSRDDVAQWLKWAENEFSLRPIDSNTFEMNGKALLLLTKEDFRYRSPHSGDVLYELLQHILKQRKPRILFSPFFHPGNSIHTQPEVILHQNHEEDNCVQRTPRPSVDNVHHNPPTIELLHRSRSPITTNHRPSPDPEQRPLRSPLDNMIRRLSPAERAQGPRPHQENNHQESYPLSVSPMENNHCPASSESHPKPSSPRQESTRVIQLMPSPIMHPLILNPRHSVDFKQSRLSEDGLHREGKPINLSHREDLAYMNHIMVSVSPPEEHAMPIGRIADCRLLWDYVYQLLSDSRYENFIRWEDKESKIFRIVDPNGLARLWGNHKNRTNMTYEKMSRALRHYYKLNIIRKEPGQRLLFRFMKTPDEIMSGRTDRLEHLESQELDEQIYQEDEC
Chain of ETV1 (P50549 whole entry): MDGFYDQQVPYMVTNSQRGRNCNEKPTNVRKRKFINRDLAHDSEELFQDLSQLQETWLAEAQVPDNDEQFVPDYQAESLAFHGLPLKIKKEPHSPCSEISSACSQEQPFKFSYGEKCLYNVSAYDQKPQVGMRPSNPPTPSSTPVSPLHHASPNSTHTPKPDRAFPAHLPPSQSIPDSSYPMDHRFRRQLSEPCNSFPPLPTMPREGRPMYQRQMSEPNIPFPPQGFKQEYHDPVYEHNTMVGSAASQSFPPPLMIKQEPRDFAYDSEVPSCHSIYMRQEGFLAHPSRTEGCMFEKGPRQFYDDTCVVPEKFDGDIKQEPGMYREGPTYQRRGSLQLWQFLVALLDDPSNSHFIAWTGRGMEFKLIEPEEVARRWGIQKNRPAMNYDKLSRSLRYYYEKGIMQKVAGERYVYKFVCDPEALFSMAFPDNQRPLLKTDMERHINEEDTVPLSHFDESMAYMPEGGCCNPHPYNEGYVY
Chain of ELF1 (P32519 whole entry): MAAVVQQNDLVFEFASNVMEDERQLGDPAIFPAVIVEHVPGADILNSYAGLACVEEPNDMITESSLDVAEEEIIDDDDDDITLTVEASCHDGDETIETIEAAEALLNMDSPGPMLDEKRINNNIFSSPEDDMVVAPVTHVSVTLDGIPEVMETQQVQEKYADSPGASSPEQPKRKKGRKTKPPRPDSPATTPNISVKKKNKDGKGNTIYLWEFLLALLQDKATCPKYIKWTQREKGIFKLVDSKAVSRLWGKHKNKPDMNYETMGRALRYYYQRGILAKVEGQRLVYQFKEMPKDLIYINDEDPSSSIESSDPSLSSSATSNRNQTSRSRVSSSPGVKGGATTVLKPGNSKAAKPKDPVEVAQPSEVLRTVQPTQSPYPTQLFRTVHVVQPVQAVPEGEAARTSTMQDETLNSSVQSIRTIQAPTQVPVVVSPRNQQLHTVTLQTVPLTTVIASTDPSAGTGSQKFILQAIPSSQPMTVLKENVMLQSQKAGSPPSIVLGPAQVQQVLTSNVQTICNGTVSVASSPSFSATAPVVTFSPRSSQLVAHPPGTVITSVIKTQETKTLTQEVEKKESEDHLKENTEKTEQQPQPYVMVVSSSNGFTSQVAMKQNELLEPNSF

As to TAGAAC, the binding signal was 1.03 fold enrichment (6-mer frequency, TF over GST control) in [1]; 1.01 fold enrichment (6-mer frequency, TF over GST control) in [2]; 1.03 fold enrichment (6-mer frequency, TF over GST control) in experiment [3]; 1 fold enrichment (6-mer frequency, TF over GST control) in experiment [4]; 2.74 fold enrichment (6-mer frequency, TF over GST control) in [5]; 1 fold enrichment (6-mer frequency, TF over GST control) in experiment [6]. For the same sequence, the binding signal in experiment [7] is 1.43 fold enrichment (6-mer frequency, TF over GST control); in experiment [8] it was 1.07 fold enrichment (6-mer frequency, TF over GST control); in experiment [9], 1.02 fold enrichment (6-mer frequency, TF over GST control); in experiment [10], 1.09 fold enrichment (6-mer frequency, TF over GST control).

For the sequence AGAACC, the binding signal in experiment [11] is 1.01 fold enrichment (6-mer frequency, TF over GST control); in [5], 1.55 fold enrichment (6-mer frequency, TF over GST control); in experiment [6], 1.03 fold enrichment (6-mer frequency, TF over GST control); in [12] it was 1.06 fold enrichment (6-mer frequency, TF over GST control).

Regarding TTAGTG, the binding signal is 1.3 fold enrichment (6-mer frequency, TF over GST control) in [5]; 1.11 fold enrichment (6-mer frequency, TF over GST control) in experiment [13]; 1.89 fold enrichment (6-mer frequency, TF over GST control) in experiment [7].

The record behind these values is paper PMC7862700, “An all-to-all approach to the identification of sequence-specific readers for epigenetic DNA modifications on cytosine”.
